What was measured:
Assay in all cases: thermal shift delta Tm vs DMSO control; higher = stronger stabilization (binding)
Conditions in all cases: 12.5 µM; protein concentration 2 µM
[1] = tested on: LOC_OS01G01410-cb001
Method in brief: (§1)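 Rice kinase domain constructs, made in E. coli and purified, were placed in 96-well plates at 2 μM in 19.5 μl of 100 mM potassium phosphate pH 7.5, 150 mM NaCl, 10% glycerol and 5 × SYPRO Orange, with compound in DMSO. A temperature ramp from 25°C to 95°C at 0.05°C/s was used for differential scanning fluorimetry. The melting temperature shift is a triplicate mean compared with DMSO-only protein, derived from Boltzmann fits.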

[2] = tested on: LOC_OS01G02750-cb003
Method in brief: as §1

[3] = tested on: LOC_OS01G10900-cb004
Method in brief: as §1

[4] = tested on: LOC_OS01G13800-cb001
Method in brief: as §1

[5] = tested on: LOC_OS01G14860-cb001
Method in brief: as §1

[6] = tested on: LOC_OS01G21960-cb002
Method in brief: as §1

[7] = tested on: LOC_OS01G39600-cb002
Method in brief: as §1

[8] = tested on: LOC_OS01G48390-cb002
Method in brief: as §1

[9] = tested on: LOC_OS01G51400-cb002
Method in brief: as §1

[10] = tested on: T1, LOC_OS01G52050-cb004
T1 sequence (whole entry): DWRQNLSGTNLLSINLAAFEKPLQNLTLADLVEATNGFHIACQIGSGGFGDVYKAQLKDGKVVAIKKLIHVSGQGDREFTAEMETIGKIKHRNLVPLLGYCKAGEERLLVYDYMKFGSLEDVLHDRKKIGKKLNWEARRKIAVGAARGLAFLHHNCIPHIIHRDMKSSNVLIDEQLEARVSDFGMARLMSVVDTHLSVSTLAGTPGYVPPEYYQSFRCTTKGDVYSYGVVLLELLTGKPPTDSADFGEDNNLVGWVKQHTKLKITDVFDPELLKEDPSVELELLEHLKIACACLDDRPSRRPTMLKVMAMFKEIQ
Method in brief: as §1
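Also: purified Escherichia coli-expressed rice kinase domain construct.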

SMILES | thermal shift delta Tm [1] [°C] | thermal shift delta Tm [2] [°C] | thermal shift delta Tm [3] [°C] | thermal shift delta Tm [4] [°C] | thermal shift delta Tm [5] [°C] | thermal shift delta Tm [6] [°C] | thermal shift delta Tm [7] [°C] | thermal shift delta Tm [8] [°C] | thermal shift delta Tm [9] [°C] | thermal shift delta Tm [10] [°C]
COc1ccc(-c2ccc3c(N4CCOC[C@@H]4C)nc(N4CCOC[C@@H]4C)nc3n2)cc1CO | 0.54 | 0.23 | 0.08 | 0.21 | 0 | -0.12 | -0.26 | 0.01 | -0.16 | 0.06
CCNC(=O)Nc1ccc(-c2nc3c(c(N4CCOC[C@@H]4C)n2)CCN(C2COC2)C3)cc1 | 0.46 | 0.52 | 0.25 | 0.66 | 0.02 | 0.43 | -0.29 | 0.42 | -0.02 | 0.23
Cn1cc(-c2ccc3ncc(Cc4ccc5ncccc5c4)n3n2)cn1 | 0.75 | 0.95 | 6.36 | 0.22 | 0.23 | 0.62 | 0.86 | 1.24 | 0.47 | 0.62
Fc1ccc2[nH]ccc2c1-c1nc(N2CCOCC2)c2sc(CN3CCN(CC4CC4)CC3)cc2n1 | 0.26 | 0.77 | 2.96 | -0.36 | 0.37 | -0.01 | -0.27 | 0.62 | -0.02 | 0.03
CCN(CC)CCCC(C)Nc1ccnc2cc(Cl)ccc12 (stereo not given) [Chloroquine Phosphate] | 0.08 | 1.04 | 0.14 | 0.44 | 0.13 | 0.63 | -0.06 | -0.02 | 0 | -0.11
CO[C@H]1C[C@@H]2CC[C@@H](C)[C@@](O)(O2)C(=O)C(=O)N2CCCC[C@H]2C(=O)O[C@H]([C@H](C)C[C@@H]2CC[C@@H](O)[C@H](OC)C2)CC(=O)[C@H](C)/C=C(\C)[C@@H](O)[C@@H](OC)C(=O)[C@H](C)C[C@H](C)/C=C/C=C/C=C/1C [Rapamycin (Sirolimus)] | 0.87 | 0.22 | -0.07 | -0.01 | 0.33 | 0.21 | 0.05 | 0.16 | 0.12 | -0.13
CN1CCN(CCOc2cc(OC3CCOCC3)c3c(Nc4c(Cl)ccc5c4OCO5)ncnc3c2)CC1 [Saracatinib (AZD0530)] | 0.88 | 0.03 | 0.58 | 0.11 | 0.28 | 0.14 | -0.05 | 0.23 | 0.26 | 1.72
C[C@@H](N)[C@H]1CC[C@H](C(=O)Nc2ccncc2)CC1 | 1.02 | 0.15 | 0.1 | 0.65 | 0.11 | 0.84 | 0.45 | 0.65 | 0.29 | -0.08
CCCCNc1ncc2c(-c3ccc(CN4CCN(C)CC4)cc3)cn([C@H]3CC[C@H](O)CC3)c2n1 | 5.57 | 6.91 | 0.53 | -0.91 | 2.44 | 2.55 | 7.19 | 3.3 | 0.81 | 9.81
Cn1cc(-c2ccc3nnc(C(F)(F)c4ccc5ncccc5c4)n3n2)cn1 | 1.27 | -0.24 | 5.11 | 0.46 | 0.28 | 1.41 | 1.09 | 0.82 | 0.35 | 1.02
COc1cc2nccc(Oc3ccc(NC(=O)c4cn(C(C)C)c(=O)n(-c5ccc(F)cc5)c4=O)cc3F)c2cc1OC | 0.17 | 1.65 | -0.15 | 0.61 | 0.98 | 0.2 | 0.41 | 0.32 | 0.13 | 4.45
CC[C@H](CO)Nc1nc(NCc2ccccc2)c2ncn(C(C)C)c2n1 [Roscovitine (Seliciclib,CYC202)] | 1.5 | 0 | 0.05 | 0.22 | 0.12 | 0.12 | 0.5 | 0.22 | 0.03 | 0.24
OCCn1cc(-c2cnc3nnn(Cc4ccc5ncccc5c4)c3n2)cn1 | 0.52 | 0.79 | -0.12 | -0.25 | 0.12 | 0.14 | 0.11 | 0.2 | 0.09 | 0.09
O=c1cc(N2CCOCC2)oc2c(-c3cccc4c3sc3ccccc34)cccc12 | -0.61 | -1.71 | 3.77 | -1.29 | 0.08 | -0.64 | -1.62 | -0.49 | -1.28 | -0.72
C=CC(=O)Nc1cc(Nc2nccc(-c3cn(C)c4ccccc34)n2)c(OC)cc1N(C)CCN(C)C [Osimertinib (AZD9291)] | 0.41 | 0.94 | 0.45 | -0.53 | 0.01 | 0.34 | 0.02 | -0.33 | 0.43 | 0.11
CC1(COc2ccc3c(c2)ncn3-c2ccc3cccc(N4CCC(N)CC4)c3n2)COC1 | 1.38 | 7.03 | 1.43 | -0.87 | 1.96 | 3.78 | 2.31 | 0.25 | 0.13 | 11.9
CC(=O)Nc1cccc(-n2c(=O)n(C3CC3)c(=O)c3c(Nc4ccc(I)cc4F)n(C)c(=O)c(C)c32)c1 | 0.31 | 1.28 | 0.15 | 0.06 | 0.12 | 0.5 | -0.55 | 0.45 | 0 | 0.63
N#Cc1c(Oc2ccc(F)c(NC(=O)Cc3cccc(C(F)(F)F)c3)c2)ccc2nc(NC(=O)C3CC3)sc12 | 1 | 2.13 | 0.14 | 0.81 | 0.57 | 1.14 | 0.16 | 1.04 | 1.02 | 0.32
CCOc1cc2ncc(C#N)c(Nc3ccc(OCc4ccccn4)c(Cl)c3)c2cc1NC(=O)/C=C/CN(C)C [Neratinib (HKI-272)] | 1.9 | 1.42 | 1 | 0.47 | 6.67 | 0.71 | 5.12 | 0.77 | 0.27 | 2.11
